Experimental data from article PMC7862700, “An all-to-all approach to the identification of sequence-specific readers for epigenetic DNA modifications on cytosine”.

How the values were obtained:
Assay in all cases: DAPPL (digital affinity profiling via proximity ligation, sequencing); 10 mM Tris-HCl pH 7.5, 50 mM NaCl, 1 mM DTT, 4% glycerol, room temperature, 30 min; GST-TFs on glutathione beads, 16-mer random dsDNA library, 0.1% formaldehyde crosslink after washing; high values mean tight binding
Conditions in all cases: protein: recombinant; tags: N-terminal GST; dsDNA, one strand shown
FLI1 = target: T1, FLI1 (Homo sapiens, UniProt Q01543 1-452)
T1 sequence: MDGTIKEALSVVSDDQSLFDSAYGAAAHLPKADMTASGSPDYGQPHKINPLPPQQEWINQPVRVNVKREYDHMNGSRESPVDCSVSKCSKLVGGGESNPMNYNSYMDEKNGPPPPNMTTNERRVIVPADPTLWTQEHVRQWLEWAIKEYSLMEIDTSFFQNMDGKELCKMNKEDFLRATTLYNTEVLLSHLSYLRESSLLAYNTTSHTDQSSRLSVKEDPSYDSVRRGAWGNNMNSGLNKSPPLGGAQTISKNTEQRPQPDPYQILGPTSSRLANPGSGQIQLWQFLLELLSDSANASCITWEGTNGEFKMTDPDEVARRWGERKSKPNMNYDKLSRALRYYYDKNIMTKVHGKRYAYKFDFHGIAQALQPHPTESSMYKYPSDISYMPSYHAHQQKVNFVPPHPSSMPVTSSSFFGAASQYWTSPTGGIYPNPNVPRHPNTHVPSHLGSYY
Procedure, shortened: (§1)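 The binding signal reported is, for every hexamer, its read frequency for a factor over its read frequency for the tag-only sample. Reads came from pools of yeast-expressed, GST-fused human transcription factors on glutathione beads, barcoded with DNA and mixed with that sample, which were incubated with 200 nmole of a random double-stranded 16-mer DNA library in Tris/NaCl/DTT/glycerol buffer at room temperature for 30 min. After washing, the pools were crosslinked with 0.1% formaldehyde, proximity-ligated with BsaI/T4 ligase for 1 h at 37 °C, PCR-amplified and sequenced on an Illumina NextSeq500.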

ELK1 = target: T2, ELK1 (Homo sapiens, UniProt P19419 1-428)
T2 sequence: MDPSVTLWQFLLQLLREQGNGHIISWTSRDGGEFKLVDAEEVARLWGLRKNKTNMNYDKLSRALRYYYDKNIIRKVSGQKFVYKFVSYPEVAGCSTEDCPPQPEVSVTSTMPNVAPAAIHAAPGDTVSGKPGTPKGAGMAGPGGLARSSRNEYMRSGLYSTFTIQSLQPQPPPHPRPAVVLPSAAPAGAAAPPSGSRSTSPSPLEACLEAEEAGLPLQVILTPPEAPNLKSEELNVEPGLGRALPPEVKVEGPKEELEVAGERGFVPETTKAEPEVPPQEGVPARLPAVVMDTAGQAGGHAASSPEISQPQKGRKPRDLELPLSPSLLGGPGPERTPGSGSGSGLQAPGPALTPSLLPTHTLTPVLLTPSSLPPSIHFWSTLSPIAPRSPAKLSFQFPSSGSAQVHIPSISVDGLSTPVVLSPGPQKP
Procedure, shortened: as §1

GABPA = target: T3, GABPA (Homo sapiens, UniProt Q06546 1-454)
T3 sequence: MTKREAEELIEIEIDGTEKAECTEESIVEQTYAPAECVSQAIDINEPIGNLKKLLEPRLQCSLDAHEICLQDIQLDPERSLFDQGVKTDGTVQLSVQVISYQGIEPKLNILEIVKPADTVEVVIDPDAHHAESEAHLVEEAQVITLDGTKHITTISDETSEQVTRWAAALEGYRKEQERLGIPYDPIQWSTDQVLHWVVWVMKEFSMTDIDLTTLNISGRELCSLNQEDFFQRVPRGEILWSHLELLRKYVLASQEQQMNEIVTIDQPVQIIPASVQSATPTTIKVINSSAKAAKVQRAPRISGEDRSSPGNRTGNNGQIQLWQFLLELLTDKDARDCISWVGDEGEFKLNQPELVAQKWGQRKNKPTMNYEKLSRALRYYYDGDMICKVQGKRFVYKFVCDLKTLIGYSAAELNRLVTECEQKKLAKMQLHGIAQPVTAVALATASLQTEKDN
Procedure, shortened: as §1

ERG = target: T4, ERG (Homo sapiens, UniProt P11308 1-479)
T4 sequence: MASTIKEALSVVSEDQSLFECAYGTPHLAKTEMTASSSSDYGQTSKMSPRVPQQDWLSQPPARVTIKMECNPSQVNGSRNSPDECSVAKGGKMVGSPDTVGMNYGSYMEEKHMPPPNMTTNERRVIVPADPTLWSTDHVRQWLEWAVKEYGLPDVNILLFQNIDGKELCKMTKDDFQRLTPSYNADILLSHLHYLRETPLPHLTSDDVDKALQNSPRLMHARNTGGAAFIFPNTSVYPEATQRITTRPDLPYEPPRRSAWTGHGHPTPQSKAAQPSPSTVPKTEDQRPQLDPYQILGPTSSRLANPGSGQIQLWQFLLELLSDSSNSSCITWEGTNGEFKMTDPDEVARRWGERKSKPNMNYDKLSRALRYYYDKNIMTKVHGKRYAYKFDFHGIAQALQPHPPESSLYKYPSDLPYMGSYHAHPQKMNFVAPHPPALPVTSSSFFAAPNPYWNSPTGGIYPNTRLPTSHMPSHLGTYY
Procedure, shortened: as §1

ELF1 = ELF1 (Homo sapiens, UniProt P32519 1-619)
Procedure, shortened: as §1

EHF = target: T5, EHF (Homo sapiens, UniProt Q9NZC4 1-300)
T5 sequence: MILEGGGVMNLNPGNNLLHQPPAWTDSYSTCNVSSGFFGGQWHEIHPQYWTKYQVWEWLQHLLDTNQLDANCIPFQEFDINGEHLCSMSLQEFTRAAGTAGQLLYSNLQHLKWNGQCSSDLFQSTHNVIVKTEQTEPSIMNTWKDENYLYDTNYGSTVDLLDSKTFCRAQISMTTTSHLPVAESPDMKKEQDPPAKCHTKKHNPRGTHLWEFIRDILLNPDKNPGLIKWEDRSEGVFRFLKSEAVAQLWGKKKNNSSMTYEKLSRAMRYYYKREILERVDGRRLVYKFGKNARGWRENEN
Procedure, shortened: as §1

SPIB = SPIB (Homo sapiens, UniProt Q01892 1-262)
Procedure, shortened: as §1

ELK3 = target: T6, ELK3 (Homo sapiens, UniProt P41970 1-407)
T6 sequence: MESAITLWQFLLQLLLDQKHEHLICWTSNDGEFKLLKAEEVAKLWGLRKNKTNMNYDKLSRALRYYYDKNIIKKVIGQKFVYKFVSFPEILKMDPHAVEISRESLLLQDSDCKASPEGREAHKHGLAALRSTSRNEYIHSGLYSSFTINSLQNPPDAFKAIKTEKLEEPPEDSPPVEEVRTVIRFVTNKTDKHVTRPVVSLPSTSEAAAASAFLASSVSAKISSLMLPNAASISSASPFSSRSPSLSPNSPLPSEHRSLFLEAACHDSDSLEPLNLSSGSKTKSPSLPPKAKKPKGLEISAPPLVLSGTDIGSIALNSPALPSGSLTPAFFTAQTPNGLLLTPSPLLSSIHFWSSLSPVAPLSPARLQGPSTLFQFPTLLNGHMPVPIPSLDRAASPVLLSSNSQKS
Procedure, shortened: as §1

FEV = target: T7, FEV (Homo sapiens, UniProt Q99581 1-238)
T7 sequence: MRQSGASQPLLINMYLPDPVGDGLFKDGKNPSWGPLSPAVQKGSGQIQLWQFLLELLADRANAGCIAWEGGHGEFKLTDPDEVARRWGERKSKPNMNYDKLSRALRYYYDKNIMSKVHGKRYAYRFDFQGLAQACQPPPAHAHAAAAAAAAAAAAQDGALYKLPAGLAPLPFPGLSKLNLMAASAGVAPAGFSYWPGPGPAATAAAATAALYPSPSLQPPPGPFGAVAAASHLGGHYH
Procedure, shortened: as §1

ETV5 = ETV5 (Homo sapiens, UniProt P41161 1-510)
Procedure, shortened: as §1

SPIC = target: T8, SPIC (Homo sapiens, UniProt Q8N5J4 1-248)
T8 sequence: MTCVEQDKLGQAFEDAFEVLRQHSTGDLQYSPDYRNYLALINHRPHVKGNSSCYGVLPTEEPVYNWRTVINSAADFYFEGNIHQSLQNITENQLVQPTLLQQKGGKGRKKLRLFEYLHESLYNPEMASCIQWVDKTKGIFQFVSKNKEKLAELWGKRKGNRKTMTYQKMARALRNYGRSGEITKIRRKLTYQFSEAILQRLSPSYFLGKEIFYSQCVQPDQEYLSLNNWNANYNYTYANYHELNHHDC
Procedure, shortened: as §1

ELF4 = ELF4 (Homo sapiens, UniProt Q99607 1-663)
Procedure, shortened: as §1

ETV1 = ETV1 (Homo sapiens, UniProt P50549 1-477)
Procedure, shortened: as §1

ERF = target: T9, ERF (Homo sapiens, UniProt P50548 1-548)
T9 sequence: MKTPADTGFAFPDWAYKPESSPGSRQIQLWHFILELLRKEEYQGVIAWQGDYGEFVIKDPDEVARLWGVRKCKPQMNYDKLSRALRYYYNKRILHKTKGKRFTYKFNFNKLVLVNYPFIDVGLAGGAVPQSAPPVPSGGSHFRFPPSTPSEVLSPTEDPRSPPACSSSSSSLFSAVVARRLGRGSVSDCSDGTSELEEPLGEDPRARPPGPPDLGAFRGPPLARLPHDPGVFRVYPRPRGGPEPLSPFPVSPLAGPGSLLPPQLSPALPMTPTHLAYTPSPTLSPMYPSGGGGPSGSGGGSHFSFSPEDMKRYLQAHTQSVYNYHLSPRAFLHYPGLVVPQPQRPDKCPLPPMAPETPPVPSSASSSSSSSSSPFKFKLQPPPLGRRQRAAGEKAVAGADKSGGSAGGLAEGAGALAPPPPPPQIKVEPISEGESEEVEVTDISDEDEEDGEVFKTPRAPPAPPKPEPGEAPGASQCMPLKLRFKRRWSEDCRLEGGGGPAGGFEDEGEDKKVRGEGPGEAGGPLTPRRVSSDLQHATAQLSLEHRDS
Procedure, shortened: as §1

ETV3L = target: T10, ETV3L (Homo sapiens, UniProt Q6ZN32 1-361)
T10 sequence: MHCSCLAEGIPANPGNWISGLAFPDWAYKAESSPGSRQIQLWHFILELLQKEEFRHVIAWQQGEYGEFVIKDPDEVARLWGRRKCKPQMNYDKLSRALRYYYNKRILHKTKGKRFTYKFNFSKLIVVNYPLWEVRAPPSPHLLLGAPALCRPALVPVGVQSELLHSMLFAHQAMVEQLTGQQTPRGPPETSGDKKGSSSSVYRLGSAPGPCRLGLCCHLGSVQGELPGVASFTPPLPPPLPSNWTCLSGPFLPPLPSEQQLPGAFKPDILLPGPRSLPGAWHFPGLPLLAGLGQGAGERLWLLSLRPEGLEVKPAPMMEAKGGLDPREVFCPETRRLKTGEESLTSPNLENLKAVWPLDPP
Procedure, shortened: as §1

ETS2 = target: T11, ETS2 (Homo sapiens, UniProt P15036 1-469)
T11 sequence: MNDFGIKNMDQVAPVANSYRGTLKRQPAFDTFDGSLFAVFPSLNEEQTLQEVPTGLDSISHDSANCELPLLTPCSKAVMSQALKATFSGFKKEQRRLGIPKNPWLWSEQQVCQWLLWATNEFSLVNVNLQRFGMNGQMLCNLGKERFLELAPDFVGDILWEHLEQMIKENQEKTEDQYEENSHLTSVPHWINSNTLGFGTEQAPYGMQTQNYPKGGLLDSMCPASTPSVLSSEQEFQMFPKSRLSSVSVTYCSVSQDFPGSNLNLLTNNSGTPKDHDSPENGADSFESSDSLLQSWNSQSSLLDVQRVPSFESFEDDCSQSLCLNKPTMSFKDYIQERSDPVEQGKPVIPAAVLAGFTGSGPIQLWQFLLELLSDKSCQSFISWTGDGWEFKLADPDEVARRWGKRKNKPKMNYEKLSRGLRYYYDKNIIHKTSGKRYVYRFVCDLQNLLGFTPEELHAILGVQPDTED
Procedure, shortened: as §1

SPDEF = target: T12, SPDEF (Homo sapiens, UniProt O95238 1-335)
T12 sequence: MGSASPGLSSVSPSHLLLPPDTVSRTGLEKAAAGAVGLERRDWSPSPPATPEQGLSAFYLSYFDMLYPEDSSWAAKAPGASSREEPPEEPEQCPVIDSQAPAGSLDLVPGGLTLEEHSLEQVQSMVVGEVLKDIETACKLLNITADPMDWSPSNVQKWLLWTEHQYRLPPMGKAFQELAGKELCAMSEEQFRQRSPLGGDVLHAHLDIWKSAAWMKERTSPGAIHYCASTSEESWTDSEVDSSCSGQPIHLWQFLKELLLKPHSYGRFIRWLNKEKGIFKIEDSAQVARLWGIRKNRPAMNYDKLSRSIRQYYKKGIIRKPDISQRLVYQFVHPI
Procedure, shortened: as §1

ETV3 = target: T13, ETV3 (Homo sapiens, UniProt P41162-2 1-143)
T13 sequence: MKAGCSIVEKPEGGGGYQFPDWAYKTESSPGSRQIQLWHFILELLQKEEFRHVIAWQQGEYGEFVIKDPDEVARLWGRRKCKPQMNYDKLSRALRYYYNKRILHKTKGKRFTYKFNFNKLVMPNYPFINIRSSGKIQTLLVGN
Procedure, shortened: as §1

Sequence of ELF4 (Q99607 whole entry): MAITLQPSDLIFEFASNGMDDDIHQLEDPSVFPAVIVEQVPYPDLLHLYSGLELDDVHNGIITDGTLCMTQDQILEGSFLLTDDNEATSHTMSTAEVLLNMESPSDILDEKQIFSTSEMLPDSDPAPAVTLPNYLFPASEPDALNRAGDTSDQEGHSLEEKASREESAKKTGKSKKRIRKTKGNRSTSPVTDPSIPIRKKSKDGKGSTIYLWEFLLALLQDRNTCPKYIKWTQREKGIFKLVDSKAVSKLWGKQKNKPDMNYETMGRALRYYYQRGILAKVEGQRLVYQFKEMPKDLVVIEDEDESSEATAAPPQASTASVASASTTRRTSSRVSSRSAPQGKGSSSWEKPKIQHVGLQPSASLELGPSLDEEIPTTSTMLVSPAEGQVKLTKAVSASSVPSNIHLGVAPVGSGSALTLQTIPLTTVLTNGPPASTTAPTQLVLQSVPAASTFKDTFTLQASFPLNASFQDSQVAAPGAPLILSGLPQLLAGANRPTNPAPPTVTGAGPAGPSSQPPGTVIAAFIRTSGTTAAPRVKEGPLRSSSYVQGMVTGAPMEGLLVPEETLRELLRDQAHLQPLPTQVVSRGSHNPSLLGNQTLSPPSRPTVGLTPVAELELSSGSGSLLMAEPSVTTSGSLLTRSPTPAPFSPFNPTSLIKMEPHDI
Sequence of ETV1 (P50549 whole entry): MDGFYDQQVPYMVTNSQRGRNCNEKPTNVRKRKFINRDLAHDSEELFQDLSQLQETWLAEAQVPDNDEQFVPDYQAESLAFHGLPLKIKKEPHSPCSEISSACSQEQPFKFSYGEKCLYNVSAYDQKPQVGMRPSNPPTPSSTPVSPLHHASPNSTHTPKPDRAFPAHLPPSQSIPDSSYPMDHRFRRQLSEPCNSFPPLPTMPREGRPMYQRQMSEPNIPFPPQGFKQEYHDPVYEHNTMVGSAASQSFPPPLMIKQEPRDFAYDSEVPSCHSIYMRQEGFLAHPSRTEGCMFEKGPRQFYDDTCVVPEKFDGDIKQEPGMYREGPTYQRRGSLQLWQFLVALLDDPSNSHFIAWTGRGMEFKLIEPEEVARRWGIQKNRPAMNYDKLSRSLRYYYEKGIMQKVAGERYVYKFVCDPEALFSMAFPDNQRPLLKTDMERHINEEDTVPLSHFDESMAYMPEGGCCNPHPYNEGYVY
Sequence of SPIB (Q01892 whole entry): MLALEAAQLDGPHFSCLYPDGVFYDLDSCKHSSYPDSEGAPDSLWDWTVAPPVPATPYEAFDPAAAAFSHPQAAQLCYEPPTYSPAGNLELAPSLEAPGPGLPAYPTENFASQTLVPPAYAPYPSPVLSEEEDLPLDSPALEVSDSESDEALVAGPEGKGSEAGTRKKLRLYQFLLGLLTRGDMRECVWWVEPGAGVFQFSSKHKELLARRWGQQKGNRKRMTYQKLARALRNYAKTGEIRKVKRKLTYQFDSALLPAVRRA
Sequence of ELF1 (P32519 whole entry): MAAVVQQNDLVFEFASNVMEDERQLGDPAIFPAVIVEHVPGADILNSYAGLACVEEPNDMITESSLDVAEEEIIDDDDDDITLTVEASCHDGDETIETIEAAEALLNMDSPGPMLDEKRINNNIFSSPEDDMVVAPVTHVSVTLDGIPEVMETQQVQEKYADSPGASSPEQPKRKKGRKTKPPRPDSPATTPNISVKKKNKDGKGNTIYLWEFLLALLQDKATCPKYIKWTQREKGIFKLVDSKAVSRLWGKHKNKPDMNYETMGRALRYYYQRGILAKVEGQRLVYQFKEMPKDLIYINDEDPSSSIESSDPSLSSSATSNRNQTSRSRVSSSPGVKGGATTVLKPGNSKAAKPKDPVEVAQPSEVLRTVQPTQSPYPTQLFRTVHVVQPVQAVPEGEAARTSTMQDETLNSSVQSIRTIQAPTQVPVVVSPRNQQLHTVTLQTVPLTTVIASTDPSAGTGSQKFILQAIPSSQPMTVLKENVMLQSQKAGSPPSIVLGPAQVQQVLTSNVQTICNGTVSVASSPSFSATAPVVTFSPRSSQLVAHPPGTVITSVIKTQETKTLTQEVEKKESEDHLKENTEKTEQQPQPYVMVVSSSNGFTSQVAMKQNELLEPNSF
Sequence of ETV5 (P41161 whole entry): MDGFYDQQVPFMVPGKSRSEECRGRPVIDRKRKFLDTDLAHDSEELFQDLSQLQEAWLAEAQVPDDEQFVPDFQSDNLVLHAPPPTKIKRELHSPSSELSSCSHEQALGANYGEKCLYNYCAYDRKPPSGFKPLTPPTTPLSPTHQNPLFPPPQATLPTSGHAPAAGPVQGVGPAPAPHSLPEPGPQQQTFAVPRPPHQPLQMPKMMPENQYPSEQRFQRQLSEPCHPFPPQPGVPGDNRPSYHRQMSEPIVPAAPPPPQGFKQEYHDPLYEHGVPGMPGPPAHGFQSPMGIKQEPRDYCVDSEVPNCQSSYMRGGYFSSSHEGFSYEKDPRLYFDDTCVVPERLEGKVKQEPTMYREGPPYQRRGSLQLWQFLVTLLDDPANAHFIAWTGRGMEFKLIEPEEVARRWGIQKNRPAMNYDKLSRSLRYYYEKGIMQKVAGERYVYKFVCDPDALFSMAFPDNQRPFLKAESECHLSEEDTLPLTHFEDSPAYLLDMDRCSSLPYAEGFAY

CGGCCT
binding signal (FLI1): 1.22 fold enrichment (6-mer frequency, TF over GST control) | binding signal (ELK1): 1.15 fold enrichment (6-mer frequency, TF over GST control) | binding signal (GABPA): 1.16 fold enrichment (6-mer frequency, TF over GST control) | binding signal (ERG): 1.17 fold enrichment (6-mer frequency, TF over GST control) | binding signal (ELF1): 1.1 fold enrichment (6-mer frequency, TF over GST control) | binding signal (EHF): 1.08 fold enrichment (6-mer frequency, TF over GST control) | binding signal (SPIB): 1.02 fold enrichment (6-mer frequency, TF over GST control) | binding signal (ELK3): 1.13 fold enrichment (6-mer frequency, TF over GST control) | binding signal (FEV): 1.17 fold enrichment (6-mer frequency, TF over GST control) | binding signal (ETV5): 1.14 fold enrichment (6-mer frequency, TF over GST control) | binding signal (SPIC): 1.14 fold enrichment (6-mer frequency, TF over GST control) | binding signal (ELF4): 1.12 fold enrichment (6-mer frequency, TF over GST control) | binding signal (ETV1): 1.05 fold enrichment (6-mer frequency, TF over GST control) | binding signal (ERF): 1.06 fold enrichment (6-mer frequency, TF over GST control) | binding signal (ETV3L): 1.07 fold enrichment (6-mer frequency, TF over GST control) | binding signal (ETS2): 1.06 fold enrichment (6-mer frequency, TF over GST control) | binding signal (SPDEF): 1.12 fold enrichment (6-mer frequency, TF over GST control) | binding signal (ETV3): 1.18 fold enrichment (6-mer frequency, TF over GST control)
